Test results: the supplement of paper PMC7156485
± gives the standard deviation of the averaged measurements.

How the values were obtained:
Settings in all cases: concentration: 10 µM; 24 h
HCC1569 [1] = test: cell number relative to DMSO (% of DMSO); higher = more cells (less growth inhibition / toxicity)
Summary of the method: (§1)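 Cells were seeded at 800 per well in 384-well plates with RPMI containing 10% FBS; both HCC1569 and TDF lines were used. Compounds were added at 10 µM for 24 h at 37 °C, in triplicate, before fixation in 3.7% formaldehyde and staining with a rabbit anti-H1.0 antibody, an AlexaFluor 647 secondary and DAPI. H1.0 nuclear intensity or cell number is reported as percent of the plate control using the median of replicates, and HCC1569 values were smoothed for positional effects.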

TDF [2] = test: as above
Summary of the method: as §1

TDF [3] = test: H1.0 immunofluorescence intensity relative to DMSO (% of DMSO); higher = stronger H1.0 induction, active = 120 or more
Summary of the method: as §1

HCC1569 [4] = test: H1.0 immunofluorescence intensity relative to DMSO (% of DMSO); higher = stronger H1.0 induction, active = 140 or more
Summary of the method: as §1
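Wherever H1.0 immunofluorescence intensity relative to DMSO is given: TDF is a line of transformed human dermal fibroblasts of mesenchymal origin.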
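Wherever cell number relative to DMSO is given: TDF denotes transformed human dermal fibroblasts of mesenchymal origin.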

| Compound | cell number (HCC1569 [1]) | cell number (TDF [2]) | H1.0 immunofluorescence intensity (TDF [3]) | H1.0 immunofluorescence intensity (HCC1569 [4]) |
| --- | --- | --- | --- | --- |
| N[C@H](CCC(=O)NCS(=O)(=O)O)C(=O)O [gamma-D-Glutamylaminomethylsulfonic acid] | 101 | 109 | 96.1 (inactive) | 93.6 (inactive) |
| CCCCCCCC/C=C\CCCCCCC(O)C(=O)O (configuration not stated) [(9Z)-2-hydroxy-9-octadecenoic acid] | 100 | 88.9 | 102 (inactive) | 91.2 (inactive) |
| CCCCCC(O)C=CC1=C(CCCCCCC(=O)O)C(=O)CC1 (configuration not stated) [Prostaglandin B1] | 101 ± 2.6 | 108.4 ± 0.5 | 97.7 (inactive) | 101 (inactive) |
| CCn1cc(C(=O)O)c(=O)c2cc(F)c(N3CCNC(C)C3)c(F)c21.Cl (configuration not stated) [Lomefloxacin hydrochloride] | 101 | 102 | 92.2 (inactive) | 92.9 (inactive) |
| CCCCN1CC(O)C(O)C(O)C1CO (configuration not stated) [Miglustat] | 100 | 95.6 | 97.2 (inactive) | 114 (inactive) |
| O=C(NC(NC(=S)Nc1ccc(F)c([N+](=O)[O-])c1)C(Cl)(Cl)Cl)C(c1ccccc1)c1ccccc1 (configuration not stated) [ATM/ATR Kinase Inhibitor] | 62.4 | 64.5 | 112 (inactive) | 179 (active) |
| COc1cc2c(CCNC(C)=O)c[nH]c2cc1Cl [6-Chloromelatonin] | 101 | 106 | 94.8 (inactive) | 90 (inactive) |
| CN(C)CCC(c1ccc(Br)cc1)c1ccccn1.O=C(O)C=CC(=O)O (racemic) | 101 | 98.7 | 97.9 (inactive) | 94.6 (inactive) |
| Cc1cc(C(C)Nc2ccccc2)c2nc(N3CCOCC3)cc(=O)n2c1 (configuration not stated) | 80.7 | 109 | 92.5 (inactive) | 136 (inactive) |
| CC1(C)SC2C(NC(=O)C(N)c3ccccc3)C(=O)N2C1C(=O)O (configuration not stated) [Ampicillin] | 103 | 109 | 90 (inactive) | 108 (inactive) |
| COC(=O)C(Cc1ccc(OCCn2c(=O)sc3cc(C(=O)c4ccccc4)ccc32)cc1)C(=O)OC | 102 | 91.8 | 93.3 (inactive) | 105 (inactive) |
| CN(Cc1ccc(C(C)(C)C)cc1)Cc1cccc2ccccc12 [Butenafine] | 101 | 92.9 | 104 (inactive) | 100 (inactive) |
| C#C[C@@]1(OC(C)=O)CC[C@H]2[C@@H]3CCC4=CC(=O)CC[C@@H]4[C@H]3CC[C@@]21C [(17beta)-17-ethynyl-3-oxoestr-4-en-17-yl acetate] | 90.4 | 96.8 | 95.5 (inactive) | 121 (inactive) |
| CCn1cc(C(=O)O)c(=O)c2ccc(C)nc21 [Nalidixic acid] | 102 | 98.7 | 91.1 (inactive) | 86.1 (inactive) |
| CC12CCC(=O)C=C1C=CC1C2CCC2(C)C1CCC21CCC(=O)O1 (configuration not stated) [Canrenone] | 99.6 | 103 | 89.7 (inactive) | 102 (inactive) |
| CN1CCCCC1CCN1c2ccccc2Sc2ccc(S(C)=O)cc21.O=S(=O)(O)c1ccccc1 (configuration not stated) [Mesoridazine besylate] | 103 | 111 | 92.4 (inactive) | 109 (inactive) |
| C1CCN2CC3CC(CN4CCCCC34)C2C1.O.O.O.O.O.O=S(=O)(O)O (configuration not stated) | 103 | 94.3 | 107 (inactive) | 98.4 (inactive) |
| Cc1[nH]c2ccccc2c1CC(=O)N[C@@H](Cc1ccccc1)C(=O)N(C)c1ccccc1 | 100 | 109 | 88.8 (inactive) | 119 (inactive) |
| COc1ccc(C(=O)Nc2c(Cl)cncc2Cl)cc1OC1CCCC1 | 102 | 93.3 | 91 (inactive) | 106 (inactive) |
| CC(C)C(=O)Nc1ncc(-c2cc(C(F)F)nn2-c2c(Cl)cccc2Cl)s1 | 75.5 | 69.8 | 111 (inactive) | 111 (inactive) |
| COc1ccc2cc(C(C)C(=O)[O-])ccc2c1.[Na+] (single isomer, unassigned; (-)) [(-)-Naproxen sodium] | 105 | 93.1 | 96.1 (inactive) | 102 (inactive) |
| CC(CN1CCC(Cc2ccccc2)CC1)C(O)c1ccc(O)cc1.Cl (configuration not stated) [Ro 25-6981 hydrochloride] | 105 | 101 | 86.4 (inactive) | 96.6 (inactive) |

| Compound | cell number (HCC1569 [1]) | cell number (TDF [2]) | H1.0 immunofluorescence intensity (TDF [3]) | H1.0 immunofluorescence intensity (HCC1569 [4]) |
| --- | --- | --- | --- | --- |
| O=C1c2ccc(O)cc2OC(c2cc(O)c(O)c(O)c2)C1O (configuration not stated) [Dihydrorobinetine] | 102 | 106 | 95.3 (inactive) | 95.3 (inactive) |
| C[C@@H]([C@@H](O)c1ccc(O)cc1)N1CCC(O)(c2ccccc2)CC1 | 102 | 91.1 | 94.7 (inactive) | 105 (inactive) |
| OCc1cc(C(O)CNCCCCCCOCCCCc2ccccc2)ccc1O (configuration not stated) [Salmeterol] | 90.4 | 100 | 110 (inactive) | 132 (inactive) |
| CON=C(C(=O)NC1C(=O)N2C(C(=O)[O-])=C(CSc3nc(=O)c([O-])nn3C)CSC12)c1csc(N)n1.[Na+].[Na+] (configuration not stated) [Ceftriaxone sodium] | 101 | 99.8 | 99.3 (inactive) | 94 (inactive) |
| COc1ccc2c(c1)c(CC(=O)Nc1ccc(NC(C)=O)cc1)c(C)n2C(=O)c1ccc(Cl)cc1 [N-(4-acetamidophenyl)indomethacinamide] | 78.7 | 70.1 | 134 (active) | 149 (active) |
| CC(N)=NCc1cccc(CN)c1.Cl.Cl [1400W dihydrochloride] | 101 | 119 | 90.6 (inactive) | 109 (inactive) |
| CC(C)(Sc1cc(C(C)(C)C)c(O)c(C(C)(C)C)c1)Sc1cc(C(C)(C)C)c(O)c(C(C)(C)C)c1 [Probucol] | 102 | 106 | 91.9 (inactive) | 91.8 (inactive) |
| Cl.NC1(C(=O)O)CCCCC1 [1-Amino-1-cyclohexanecarboxylic acid hydrochloride] | 100 | 106 | 95.3 (inactive) | 86.6 (inactive) |
| CN1C(C(=O)Nc2ccccn2)=C(O)c2ccccc2S1(=O)=O [Piroxicam] | 102 ± 2.1 | 107 ± 3.5 | 96.9 (inactive) | 98.2 (inactive) |
| Cc1nc2ccccn2c(=O)c1CCN1CCC(C(=O)c2ccc(F)cc2)CC1 [Pirenperone] | 99.5 | 100 | 96.5 (inactive) | 103 (inactive) |
| CCN(CC)CCNC(=O)c1ccc(N)cc1.Cl [Procainamide.HCl] | 108 | 101 | 91.2 (inactive) | 101 (inactive) |
| COCCc1ccc(OCC(O)CNC(C)C)cc1 (configuration not stated) [Metoprolol] | 104 | 99.5 | 102 (inactive) | 104 (inactive) |
| C=C1CC2C3C=C(C)C4=CC(=O)CCC4(C)C3CCC2(C)C1(OC(C)=O)C(C)=O (configuration not stated) [Melengestrol Acetate] | 102 | 103 | 94.3 (inactive) | 109 (inactive) |
| Cc1cccc(-c2[nH]ncc2-c2ccc3ncccc3n2)n1 | 96.6 | 95.3 | 94.9 (inactive) | 92.8 (inactive) |
| O=C1NC(=O)C(c2c[nH]c3ccccc23)=C1c1c[nH]c2ccccc12 [Bisindolylmaleimide IV] | 91.2 | 119 | 94.7 (inactive) | 136 (inactive) |
| CN1CCC(=C2c3ccccc3C=Cc3ccccc32)CC1.Cl [Cyproheptadine hydrochloride] | 98 | 97.3 | 111 (inactive) | 120 (inactive) |
| COc1ccc(C(C)=O)c(O)c1 [Paeonol] | 99 | 102 | 92.9 (inactive) | 101 (inactive) |
| Nc1ncnc2c1ncn2C1OC(C(=O)NC2CC2)C(O)C1O (configuration not stated) [5'-(N-Cyclopropyl)carboxamidoadenosine] | 99.6 | 95.1 | 97.8 (inactive) | 93.6 (inactive) |
| Cl.O=S(=O)(c1cccc2c(I)cccc12)N1CCCNCC1 | 105 | 116 | 99.4 (inactive) | 89.8 (inactive) |
| COc1ccc(OC)c2c(=S)c3ccccc3[nH]c12 | 105 | 92 | 106 (inactive) | 111 (inactive) |
| O=C(O)c1ccc(NC(=O)[C@H](CC2CCCC2)n2cnc(C(F)(F)F)c2)nc1 | 100 | 100 | 96.9 (inactive) | 106 (inactive) |
